Records with an inconclusive call do not appear. Calls of active or inactive are those of the source. The calls were made as follows: active = hit-call score of the fitted dose curve at least 0.9, where 1 is the maximum; inconclusive = response in the unintended direction; inactive = score below 0.9.
The molecules below were run against Retinoic acid receptor RXR-alpha (Homo sapiens) (UniProt P19793) (assay: ATG_RXRa_TRANS: Attagene TRANS-FACTORIAL HepG2 Assay for human Retinoid X Receptor alpha (RXRa) (AID 2283012)).
Summary of the method: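 HepG2 cells transiently transfected with GAL4-UAS reporter units and chimeric RXRa-Gal4 protein, treated 24 h. Reporter mRNA measured by RT-PCR, fluorescent labelling, HpaI digestion and capillary electrophoresis. Induction fitted against DMSO.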

Sequence of Retinoic acid receptor RXR-alpha (Homo sapiens) (P19793 whole entry, looked up, the tested form may be a part): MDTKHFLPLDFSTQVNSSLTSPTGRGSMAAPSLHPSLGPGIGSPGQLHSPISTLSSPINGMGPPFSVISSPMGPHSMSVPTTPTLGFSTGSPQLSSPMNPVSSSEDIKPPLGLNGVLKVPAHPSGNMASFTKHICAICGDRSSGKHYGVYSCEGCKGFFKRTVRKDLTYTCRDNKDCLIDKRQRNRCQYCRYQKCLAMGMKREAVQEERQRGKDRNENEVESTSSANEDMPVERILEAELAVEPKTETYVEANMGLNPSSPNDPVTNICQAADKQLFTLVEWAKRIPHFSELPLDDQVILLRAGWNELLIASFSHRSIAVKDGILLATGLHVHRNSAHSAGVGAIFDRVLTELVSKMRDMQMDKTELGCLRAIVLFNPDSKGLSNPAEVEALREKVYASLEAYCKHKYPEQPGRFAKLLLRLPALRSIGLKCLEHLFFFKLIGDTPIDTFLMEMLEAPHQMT

Compound	outcome	AC50
CCCCOC(=O)CCCCCCCC(=O)OCCCC	inactive	–
CC(=O)O[C@H]1C[C@@H]2CC[C@@]1(C)C2(C)C	inactive	–
Nc1c(Cl)cc(Cl)cc1[N+](=O)[O-]	inactive	–
COc1cc([C@@H]2c3cc4c(cc3[C@@H](O[C@@H]3O[C@@H]5CO[C@@H](C)O[C@H]5[C@H](O)[C@H]3O)[C@H]3COC(=O)[C@H]23)OCO4)cc(OC)c1O	inactive	–
CC(C)C(OC(=O)c1ccccc1)C(C)(C)COC(=O)c1ccccc1 (stereo unspecified)	inactive	–
COc1ccc(N)c([N+](=O)[O-])c1	inactive	–
CCOC(=O)CN	inactive	–
CCCSc1ccc2nc(NC(=O)OC)[nH]c2c1	inactive	–
CCCCCCCCCCCCN1CCCCCC1=O	inactive	–
c1ccc(CCc2ccccc2)cc1	inactive	–
C[Si](C)(C)O[Si](C)(C)C	inactive	–
Nc1c(S(=O)(=O)O)cc(Br)c2c1C(=O)c1ccccc1C2=O	inactive	–
O=C(O)CNc1ccccc1	inactive	–
C=C(C)[C@H]1CC=C(C)C(=O)C1	inactive	–
C=C(CC(=O)O)C(=O)O	inactive	–
O=C(O)CCCCCCCCC(=O)O	inactive	–
CCCCCCC(C)Nc1ccc(Nc2ccccc2)cc1 (stereo unspecified)	–	34.4 µM (active)
COC(=O)Nc1ccc(Cl)c(Cl)c1	inactive	–
CC1(C)C2=CCCC(C)(C)[C@]23CC[C@H]1C3	inactive	–

Compound	outcome	AC50
CCCC(=O)C(CC)Sc1ccoc1C (stereo unspecified)	inactive	–
COc1ccc(CCC(C)=O)cc1	inactive	–
O=C(Nc1ccc2c(c1)Cc1ccccc1-2)C(F)(F)F	inactive	–
C=CC(C)(O)CCC=C(C)C (stereo unspecified)	inactive	–
CS(=O)(=O)c1ccc(C2=C(c3ccccc3)C(=O)OC2)cc1	inactive	–
COc1cc(Cl)c(OC)cc1N	inactive	–
C[C@H](CCC(=O)NCC(=O)O)[C@H]1CC[C@H]2[C@@H]3[C@H](O)C[C@@H]4C[C@H](O)CC[C@]4(C)[C@H]3C[C@H](O)[C@]12C	inactive	–
CCCCCCCCCC(C)C=O (stereo unspecified)	inactive	–
CC(C)NCC(O)COc1ccc(CC(N)=O)cc1 (stereo unspecified)	inactive	–
CSc1c(Cl)c(Cl)c(Cl)c(Cl)c1Cl	–	27.3 µM (active)
N#Cc1ccc(CC(=O)c2cccc(C(F)(F)F)c2)cc1	–	26.4 µM (active)
Nc1ccc(N)c2c1C(=O)c1ccccc1C2=O	inactive	–
CC(C)=CCCC(C)CCOC=O (stereo unspecified)	inactive	–
NCCNc1cccc2ccccc12	inactive	–
c1ccc(CN(Cc2ccccc2)Cc2ccccc2)cc1	inactive	–
Cc1ccc(C)o1	inactive	–
COc1ccc(CCO)cc1	inactive	–
C=CCCC(=O)/C=C/C1C(C)=CCCC1(C)C (stereo unspecified)	inactive	–
COS(=O)(=O)O	inactive	–

What follows are molecules tested against human Retinoid X Receptor beta (RXRb), RXRB (gene 6257) (UniProt P28702) (assay: ATG_RXRb_TRANS: Attagene TRANS-FACTORIAL HepG2 Assay for human Retinoid X Receptor beta (RXRb) (AID 2283013)).
Summary of the method: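 HepG2 cells were transiently transfected with multiplexed GAL4-UAS reporters and a chimeric RXRb-Gal4 construct, then exposed for 24 h. Reporter mRNA was quantified by RT-PCR, FAM labeling, HpaI digestion and capillary electrophoresis; gain of signal was scored against DMSO.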

Sequence of human Retinoid X Receptor beta (RXRb), RXRB (gene 6257) (P28702 whole entry, looked up, the tested form may be a part): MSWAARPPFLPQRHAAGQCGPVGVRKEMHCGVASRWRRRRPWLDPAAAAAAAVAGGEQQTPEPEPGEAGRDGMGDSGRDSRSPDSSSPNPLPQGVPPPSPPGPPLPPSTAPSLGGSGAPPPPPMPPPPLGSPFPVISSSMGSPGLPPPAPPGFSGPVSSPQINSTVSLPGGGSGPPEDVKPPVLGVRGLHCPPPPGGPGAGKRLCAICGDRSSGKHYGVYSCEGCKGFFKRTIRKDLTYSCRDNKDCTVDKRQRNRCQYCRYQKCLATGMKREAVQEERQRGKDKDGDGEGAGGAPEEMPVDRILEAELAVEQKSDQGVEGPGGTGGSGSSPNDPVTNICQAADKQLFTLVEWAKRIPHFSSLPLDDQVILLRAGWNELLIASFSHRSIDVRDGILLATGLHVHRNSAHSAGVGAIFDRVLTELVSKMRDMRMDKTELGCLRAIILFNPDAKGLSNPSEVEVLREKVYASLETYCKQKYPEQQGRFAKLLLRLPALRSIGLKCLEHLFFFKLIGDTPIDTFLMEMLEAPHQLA

Compound	outcome	AC50
CCCCOC(=O)CCCCCCCC(=O)OCCCC	inactive	–
CC(=O)O[C@H]1C[C@@H]2CC[C@@]1(C)C2(C)C	inactive	–
Nc1c(Cl)cc(Cl)cc1[N+](=O)[O-]	inactive	–
COc1cc([C@@H]2c3cc4c(cc3[C@@H](O[C@@H]3O[C@@H]5CO[C@@H](C)O[C@H]5[C@H](O)[C@H]3O)[C@H]3COC(=O)[C@H]23)OCO4)cc(OC)c1O	inactive	–
CC(C)C(OC(=O)c1ccccc1)C(C)(C)COC(=O)c1ccccc1 (stereo unspecified)	–	25.4 µM (active)
COc1ccc(N)c([N+](=O)[O-])c1	inactive	–
CCOC(=O)CN	inactive	–
CCCSc1ccc2nc(NC(=O)OC)[nH]c2c1	inactive	–
CCCCCCCCCCCCN1CCCCCC1=O	inactive	–
c1ccc(CCc2ccccc2)cc1	inactive	–
C[Si](C)(C)O[Si](C)(C)C	inactive	–
Nc1c(S(=O)(=O)O)cc(Br)c2c1C(=O)c1ccccc1C2=O	inactive	–
O=C(O)CNc1ccccc1	inactive	–
C=C(C)[C@H]1CC=C(C)C(=O)C1	inactive	–
C=C(CC(=O)O)C(=O)O	inactive	–
O=C(O)CCCCCCCCC(=O)O	inactive	–
CCCCCCC(C)Nc1ccc(Nc2ccccc2)cc1 (stereo unspecified)	–	30.2 µM (active)
COC(=O)Nc1ccc(Cl)c(Cl)c1	–	45.1 µM (active)
CC1(C)C2=CCCC(C)(C)[C@]23CC[C@H]1C3	inactive	–

Compound	outcome	AC50
CCCC(=O)C(CC)Sc1ccoc1C (stereo unspecified)	–	46.1 µM (active)
COc1ccc(CCC(C)=O)cc1	inactive	–
O=C(Nc1ccc2c(c1)Cc1ccccc1-2)C(F)(F)F	inactive	–
C=CC(C)(O)CCC=C(C)C (stereo unspecified)	inactive	–
CS(=O)(=O)c1ccc(C2=C(c3ccccc3)C(=O)OC2)cc1	inactive	–
COc1cc(Cl)c(OC)cc1N	inactive	–
C[C@H](CCC(=O)NCC(=O)O)[C@H]1CC[C@H]2[C@@H]3[C@H](O)C[C@@H]4C[C@H](O)CC[C@]4(C)[C@H]3C[C@H](O)[C@]12C	inactive	–
CCCCCCCCCC(C)C=O (stereo unspecified)	inactive	–
CC(C)NCC(O)COc1ccc(CC(N)=O)cc1 (stereo unspecified)	inactive	–
CSc1c(Cl)c(Cl)c(Cl)c(Cl)c1Cl	–	2.96 µM (active)
N#Cc1ccc(CC(=O)c2cccc(C(F)(F)F)c2)cc1	–	5.99 µM (active)
Nc1ccc(N)c2c1C(=O)c1ccccc1C2=O	inactive	–
CC(C)=CCCC(C)CCOC=O (stereo unspecified)	inactive	–
NCCNc1cccc2ccccc12	inactive	–
c1ccc(CN(Cc2ccccc2)Cc2ccccc2)cc1	–	13.1 µM (active)
Cc1ccc(C)o1	inactive	–
COc1ccc(CCO)cc1	inactive	–
C=CCCC(=O)/C=C/C1C(C)=CCCC1(C)C (stereo unspecified)	–	25.2 µM (active)
COS(=O)(=O)O	inactive	–

Source: PubChem BioAssay (EPA / NIEHS)
